Growth inhibition data for 6 compounds are collected here from PubChem BioAssay (NCI).

Each structure is given as a SMILES string. About 79,000 compounds went through this panel and 15% of them were active in at least one assay; those are over-represented in the sample as a whole. Values without a mark were called inactive. Calls of active or inactive are those of the source. Rule as the data show it: active = growth inhibition above about 70%; inactive = the rest.

Assay [1] in a line: NCI Yeast Anticancer Drug Screen. Data for the rad50 strain (AID 155).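 Also: 0% = growth of vehicle-only cultures of the same strain.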 The following applies: S. cerevisiae rad50 strain growth inhibition, stronger effect = higher value. The method in brief: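 Readout: growth inhibition relative to vehicle-treated cultures. Compound exposure was carried out in a genetically defined yeast strain deficient in DNA damage repair.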
The nature of assay [2]: NCI Yeast Anticancer Drug Screen. Data for the mec2-1 strain (AID 157). The following applies: S. cerevisiae mec2-1 strain, stronger effect = higher value. The method in brief: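 Growth inhibition is read against vehicle-treated controls after compound exposure of the mec2-1 yeast strain, which is defective in DNA damage repair or cell cycle control.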
A short description of assay [3]: NCI Yeast Anticancer Drug Screen. Data for the sgs1 mgt1 strain (AID 161).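 Also: 0% = growth of cultures given vehicle only.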 The following applies: S. cerevisiae sgs1 mgt1 strain, stronger effect = higher value. Summed up: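 Yeast cells carrying a defined DNA-repair defect were exposed to test compounds. Growth inhibition was measured relative to vehicle-treated controls.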
The nature of assay [4]: NCI Yeast Anticancer Drug Screen. Data for the cln2 rad14 strain (AID 165).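 Also: 0% = growth equal to vehicle treated cultures.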 The following applies: S. cerevisiae cln2 rad14 strain, stronger effect = higher value. The method in brief: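 Growth inhibition, relative to vehicle-treated controls, is the read-out. The test organism is a yeast strain with defined genetic alterations, cln2 rad14.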
The nature of assay [5]: NCI Yeast Anticancer Drug Screen. Data for the bub3 strain (AID 167). The following applies: S. cerevisiae bub3 mutant strain, stronger effect = higher value. The method in brief: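 Readout: yeast growth inhibition, expressed relative to vehicle-only wells. The test organism is a mutant strain from a panel with lesions in DNA repair or checkpoint genes.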
A short description of assay [6]: NCI Yeast Anticancer Drug Screen. Data for the mlh1 rad18 strain (AID 175). The following applies: S. cerevisiae mlh1 rad18 strain growth inhibition, stronger effect = higher value. Summed up: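 Cells of a genetically altered yeast strain, deficient in DNA damage repair, were treated with compound. Their growth was then compared with that of vehicle-treated cultures to give inhibition.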

Where [7] appears, read: at 5.0 µM (retest, dose inferred, filed as 0.5).
The mark [8] stands for this setting: at 50.0 µM (retest, dose inferred, filed as 5.0).

For the compound `Nc1nc(-c2ccccn2)cc2cc(Cl)ccc12`, the growth inhibition in assay [1] (setting [7]) is 93% (active); in assay [1] (setting [8]), 99% (active); in assay [1] (at 50.0 µM), 3.15%; in assay [2] (setting [7]), 92% (active); in assay [2] (setting [8]), 100% (active); in assay [2] (at 50.0 µM), -5.45%. The growth inhibition in assay [3] (setting [7]) is 95% (active); in assay [3] (setting [8]), 99% (active); in assay [3] (at 50.0 µM), 7.55%; in assay [4] (setting [7]) it was 88% (active); in assay [4] (setting [8]) it was 98% (active); in assay [4] (at 50.0 µM), -1.4%. The growth inhibition in assay [5] (setting [7]) is 92% (active); in assay [5] (setting [8]), 99% (active); in assay [5] (at 50.0 µM) it was 8.05%; in assay [6] (setting [7]) it was 94% (active); in assay [6] (setting [8]) it was 98% (active); in assay [6] (at 50.0 µM) it was 13.9%.

As for `CCN(CC)CCC(=O)/C=C/c1ccc(C)cc1`, the growth inhibition in assay [1] (setting [7]) was 4%; in assay [1] (setting [8]), 97% (active); in assay [1] (at 50.0 µM) it was 57.4%; in assay [2] (setting [7]), 9%; in assay [2] (setting [8]), 99% (active); in assay [2] (at 50.0 µM) it was 10.9%. Moreover, the growth inhibition in assay [3] (setting [7]) is 4%; in assay [3] (setting [8]) it was 99% (active); in assay [3] (at 50.0 µM), 18.6%; in assay [4] (setting [7]) it was 3%; in assay [4] (setting [8]), 97% (active); in assay [4] (at 50.0 µM), 50%. Moreover, the growth inhibition is 7% in assay [5] (setting [7]); 99% (active) in assay [5] (setting [8]); 15.1% in assay [5] (at 50.0 µM); 6% in assay [6] (setting [7]); 99% (active) in assay [6] (setting [8]); 24.1% in assay [6] (at 50.0 µM).

In the case of `NCCSC1(O)C(=O)c2ccccc2C1=O`, the growth inhibition is 35% in assay [1] (setting [7]); 92% (active) in assay [1] (setting [8]); 94.4% (active) in assay [1] (at 50.0 µM); 18% in assay [2] (setting [7]); 72% (active) in assay [2] (setting [8]); 65.7% in assay [2] (at 50.0 µM). Also, the growth inhibition is -4% in assay [3] (setting [7]); 64% in assay [3] (setting [8]); 56.1% in assay [3] (at 50.0 µM); -3% in assay [4] (setting [7]); 46% in assay [4] (setting [8]); 59.3% in assay [4] (at 50.0 µM). Besides, the growth inhibition was -3% in assay [5] (setting [7]); 43% in assay [5] (setting [8]); 48.5% in assay [5] (at 50.0 µM); 0% in assay [6] (setting [7]); 70% (active) in assay [6] (setting [8]); 75.2% (active) in assay [6] (at 50.0 µM).

Consider `O/N=C(/CCc1ccccc1Cl)c1ccccc1`, for which the growth inhibition in assay [1] (setting [7]) was 3%; in assay [1] (setting [8]), 34%; in assay [1] (at 50.0 µM), 94% (active); in assay [2] (setting [7]), -5%; in assay [2] (setting [8]), 55%; in assay [2] (at 50.0 µM), 93.6% (active). Moreover, the growth inhibition was 3% in assay [3] (setting [7]); 75% (active) in assay [3] (setting [8]); 96.3% (active) in assay [3] (at 50.0 µM); -2% in assay [4] (setting [7]); 41% in assay [4] (setting [8]); 90.1% (active) in assay [4] (at 50.0 µM). In addition, the growth inhibition in assay [5] (setting [7]) is 6%; in assay [5] (setting [8]), 61%; in assay [5] (at 50.0 µM), 87.2% (active); in assay [6] (setting [7]), 1%; in assay [6] (setting [8]) it was 80% (active); in assay [6] (at 50.0 µM), 93.3% (active).

In the case of `CN(C)CCOC1OCN(C)CC1(C)C` (stereo not drawn), the growth inhibition was 0% in assay [1] (setting [7]); -12% in assay [1] (setting [8]); 4.55% in assay [1] (at 50.0 µM); 0% in assay [2] (setting [7]); -7% in assay [2] (setting [8]); 7.2% in assay [2] (at 50.0 µM). The growth inhibition was -1% in assay [3] (setting [7]); -8% in assay [3] (setting [8]); -0.9% in assay [3] (at 50.0 µM); 1% in assay [4] (setting [7]); -15% in assay [4] (setting [8]); 36.1% in assay [4] (at 50.0 µM). Also, the growth inhibition was -2% in assay [5] (setting [7]); -3% in assay [5] (setting [8]); -3.75% in assay [5] (at 50.0 µM); 2% in assay [6] (setting [7]); -12% in assay [6] (setting [8]); -1.05% in assay [6] (at 50.0 µM).

`CCCCc1c2c(nc3c1CCc1cc4cc5c(nc4nc1-3)-c1nc3c(c(CCCC)c1CC5)CCCC3=O)C(=O)CCC2`: the growth inhibition in assay [1] (setting [7]) was 71% (active); in assay [1] (setting [8]) it was 97% (active); in assay [1] (at 50.0 µM) it was 97.7% (active); in assay [2] (setting [7]), 86% (active); in assay [2] (setting [8]) it was 97% (active); in assay [2] (at 50.0 µM), 97.2% (active). Moreover, the growth inhibition in assay [3] (setting [7]) is 54%; in assay [3] (setting [8]), 97% (active); in assay [3] (at 50.0 µM) it was 98% (active); in assay [4] (setting [7]), 90% (active); in assay [4] (setting [8]) it was 96% (active); in assay [4] (at 50.0 µM), 95.9% (active). The growth inhibition was 97% (active) in assay [5] (setting [7]); 96% (active) in assay [5] (setting [8]); 97.2% (active) in assay [5] (at 50.0 µM); 86% (active) in assay [6] (setting [7]); 96% (active) in assay [6] (setting [8]); 97.3% (active) in assay [6] (at 50.0 µM).
